By AC50 is commonly meant the midpoint of the concentration-response curve, whichever way the signal moves.

Data on three molecules can be found in PubChem BioAssay (EPA / NIEHS).

Assay [1] can be described thus: ATG_CRE_CIS: Attagene CIS-FACTORIAL HepG2 Assay for human cAMP Responsive Element (CRE) binding protein 3 (AID 2282926). The settings on record: HepG2 CRE cis-reporter, Attagene multiplexed mRNA; actives raise or lower the signal. The method in brief: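 Multiplexed transcription-unit reporters transfected into HepG2; 24 h dosing; RT-PCR/capillary electrophoresis fluorescence read-out; bidirectional fit vs DMSO.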

Assay [2] deals with CCAAT/enhancer-binding protein beta (Homo sapiens) (UniProt P17676). Briefly: ATG_C_EBP_CIS: Attagene CIS-FACTORIAL HepG2 Assay for human CCAAT/Enhancer Binding Protein (C/EBP) beta (AID 2282927). The settings on record: HepG2 Attagene cis-factorial transcription factor reporter; actives raise or lower the signal. In outline:
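Transiently transfected HepG2 (MRTU library, endogenous TF-driven promoters); 24 h dosing; total RNA → oligo(dT) RT → PCR → 6-FAM primer extension → HpaI digest → CE; fit bidirectionally vs DMSO.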

Assay [3] can be described thus: ATG_CMV_CIS: Attagene CIS-FACTORIAL HepG2 Assay for human CMV (Internal Marker) (AID 2282928).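 Note: endpoint acts as a background internal control marker rather than a target.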 The settings on record: HepG2 CMV promoter reporter, transcription factor profiling; actives raise or lower the signal. In outline: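 Cell system: HepG2, transiently transfected multiple reporter units under cis promoters. Exposure: 24 h. Detection: RT-PCR, FAM labeling, HpaI digestion, capillary electrophoresis. Analysis: bidirectional, DMSO baseline.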

A short description of assay [4]: ATG_DR4_LXR_CIS: Attagene CIS-FACTORIAL HepG2 Assay for human Liver X Receptor (LXR), DR4 submotif (AID 2282929). The settings on record: HepG2 Attagene DR4 cis-reporter, mRNA transcription; actives raise or lower the signal. In outline: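 Endogenous factor activity at a DR4 cis-element is read as reporter mRNA in transiently transfected HepG2 cells. Exposure lasts 24 h; transcripts are amplified, fluorescently labelled and sized by capillary electrophoresis, with DMSO as baseline.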

Assay [5] has as its target Aryl hydrocarbon receptor (Homo sapiens) (UniProt P35869). The experiment in a line: ATG_Ahr_CIS: Attagene CIS-FACTORIAL HepG2 Assay for human Aryl Hydrocarbon Receptor (Ahr) (AID 2282930). The settings on record: HepG2 AhR cis-factorial reporter transcription; actives raise or lower the signal. In outline: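 Read-out: reporter mRNA quantified by RT-PCR with fluorescent primer extension and capillary electrophoresis. Human HepG2 liver cells carried transfected cis-promoter reporter units and were exposed to chemical for 24 h; gain or loss fitted relative to DMSO.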

Assay [6] in a line: ATG_AP_1_CIS: Attagene CIS-FACTORIAL HepG2 Assay for human Activator Protein 1 (AP-1) (AID 2282931). The settings on record: HepG2 Attagene cis-factorial AP-1 reporter mRNA; actives raise or lower the signal. In outline: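 Fluorescence of labelled PCR fragments separated by capillary electrophoresis gives reporter mRNA levels. HepG2 with transfected cis-regulated reporter units, 24 h exposure; DMSO serves as baseline for bidirectional curve fits.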

Assay [7] is described as follows: ATG_AP_2_CIS: Attagene CIS-FACTORIAL HepG2 Assay for human Activator Protein 2 (AP-2) (AID 2282932). The settings on record: HepG2 AP-2 cis-reporter, Attagene transcription factor profiling; actives raise or lower the signal. The method in brief:
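Multiplexed mRNA reporter assay in HepG2: cis-regulated units report endogenous factor activity after 24 h treatment. Fluorescence from capillary electrophoresis of RT-PCR products gives the signal, with DMSO as baseline.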

The nature of assay [8]: ATG_BRE_CIS: Attagene CIS-FACTORIAL HepG2 Assay for human Bone Morphogenetic Protein (BMP) Response Element (BRE) (AID 2282933). The settings on record: HepG2 BMP response element reporter, Attagene transcription factor profiling; actives raise or lower the signal. In outline:
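Endogenous transcription factor activity read in transiently transfected HepG2 cells after 24 h chemical exposure. Bidirectional curve fitting against DMSO; readout is reporter transcript level by RT-PCR with capillary electrophoresis of labelled products.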

Assay [9] concerns the target Retinoic acid receptor alpha (Homo sapiens) (UniProt P10276). The experiment in a line: ATG_DR5_RAR_CIS: Attagene CIS-FACTORIAL HepG2 Assay for human Retinoic Acid Receptor Alpha (RARE), DR5 submotif (AID 2282934). The settings on record: HepG2 Attagene cis-factorial RARE DR5 reporter, mRNA; actives raise or lower the signal. In outline:
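Read-out: DR5-driven reporter transcript measured by RT-PCR, 6-FAM primer extension, HpaI digest and capillary electrophoresis. Human HepG2 liver cells carry transiently transfected cis-element reporter constructs; dosing lasts 24 h. Gain or loss of signal fitted against DMSO baseline.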

Assay [10] deals with Transcription factor E2F1 (Homo sapiens) (UniProt Q01094). The experiment in a line: ATG_E2F_CIS: Attagene CIS-FACTORIAL HepG2 Assay for human E2F Transcription Factor 1 (AID 2282935). The settings on record: HepG2 Attagene cis-reporter, E2F reporter RNA transcripts; actives raise or lower the signal. In outline:
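Measures reporter transcript levels via RT-PCR with capillary electrophoresis detection in HepG2 cells harboring cis-regulated reporter units; 24 h post-dose; bidirectional curve fitting with DMSO as baseline.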

The nature of assay [11]: ATG_E_Box_CIS: Attagene CIS-FACTORIAL HepG2 Assay for human Enhancer Box (E-box) (AID 2282936). The settings on record: HepG2 E-box cis-reporter transcription, actives raise or lower the signal. In outline: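 First, HepG2 cells receive multiple cis-regulated reporter constructs by transient transfection. Next, chemicals are applied for 24 h. Finally, reporter mRNA is quantified via RT-PCR and capillary electrophoresis, with DMSO as baseline.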

Assay [12] can be described thus: ATG_M_61_CIS: Attagene CIS-FACTORIAL HepG2 Assay for M61 Transcription Factor (Internal Marker) (AID 2282937). The settings on record: HepG2 Attagene CIS-FACTORIAL M61 internal marker reporter; actives raise or lower the signal. The method in brief:
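This endpoint serves as an internal background control within a multiplexed HepG2 cis-reporter panel. Cells are exposed for 24 h; reporter mRNA is amplified, fluorescently labelled and sized by capillary electrophoresis, with DMSO as negative control.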

Assay [13] can be described thus: ATG_EGR_CIS: Attagene CIS-FACTORIAL HepG2 Assay for human Early Growth Response 1 (EGR1) (AID 2282938). The settings on record: HepG2 Attagene CIS-FACTORIAL EGR reporter mRNA; actives raise or lower the signal. The method in brief:
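HepG2, transient MRTU transfection (cis promoters), 24 h compound. RNA → RT (oligo-dT) → PCR → 6-FAM labelling → HpaI cut → CE fluorescence. Bidirectional fit, DMSO baseline.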

Assay [14] is described as follows: ATG_M_19_CIS: Attagene CIS-FACTORIAL HepG2 Assay for M19 Transcription Factor (Internal Marker) (AID 2282939). The settings on record: HepG2 Attagene CIS-FACTORIAL M19 internal marker reporter; actives raise or lower the signal. The method in brief:
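Internal marker readout, fitted in both directions against DMSO, from HepG2 cells carrying transfected cis-element reporter constructs; RT-PCR and capillary electrophoresis of reporter mRNA after 24 h exposure.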

Assay [15] is described as follows: ATG_ERE_CIS: Attagene CIS-FACTORIAL HepG2 Assay for Estrogen Response Element (ERE) (AID 2282940). The settings on record: HepG2 ERE cis-reporter, Attagene RNA transcript; actives raise or lower the signal. In outline:
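After 24 h compound treatment, RNA from transfected HepG2 cells was reverse-transcribed, reporter cDNA PCR-amplified, FAM-labelled, HpaI-cut and resolved by capillary electrophoresis. ERE-driven cis reporter transcripts reflect endogenous factors; gain or loss scored against DMSO.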

The nature of assay [16]: ATG_Ets_CIS: Attagene CIS-FACTORIAL HepG2 Assay for human Erythroblast Transformation Specific (ETS) (AID 2282941). The settings on record: HepG2 ETS cis-reporter transcription, actives raise or lower the signal. The method in brief:
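After transient cis-reporter transfection, HepG2 cells receive test chemical for 24 h. Reporter mRNA levels, measured by RT-PCR and capillary electrophoresis fluorescence, are analysed bidirectionally relative to the DMSO baseline.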

Assay [17] has as its target Hepatocyte nuclear factor 3-beta (Homo sapiens) (UniProt Q9Y261). The experiment in a line: ATG_FoxA2_CIS: Attagene CIS-FACTORIAL HepG2 Assay for human Forkhead box A2 (FOXA2) (AID 2282942). The settings on record: HepG2 cis-reporter transcription factor activity, 24 h; actives raise or lower the signal. The method in brief:
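Cells: HepG2, transient multiplex reporter transfection. Exposure 24 h. Detection: reporter-specific RT-PCR, fluorescent labelling, restriction digest, capillary electrophoresis. Analysis: bidirectional curve fit, DMSO as negative control.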

The nature of assay [18]: ATG_FoxO_CIS: Attagene CIS-FACTORIAL HepG2 Assay for human Forkhead box O (FoxO) (AID 2282943). The settings on record: HepG2 Attagene cis-reporter, FoxO element, mRNA; actives raise or lower the signal. In outline:
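Read-out: fluorescence of 6-FAM-labelled reporter cDNA fragments resolved by capillary electrophoresis. Transiently transfected HepG2 cells were dosed for 24 h; activity fitted in both directions relative to DMSO controls.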

A short description of assay [19]: ATG_GATA_CIS: Attagene CIS-FACTORIAL HepG2 Assay for human GATA Binding Protein (AID 2282944). The settings on record: HepG2 GATA cis-element reporter, Attagene multiplex mRNA; actives raise or lower the signal. The method in brief: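 Reporter transcripts from a GATA cis-regulated unit, among multiplexed reporters in transfected HepG2 cells, were measured by RT-PCR with capillary electrophoresis after 24 h dosing. Induction or loss scored relative to DMSO.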

Assay [20] can be described thus: ATG_GLI_CIS: Attagene CIS-FACTORIAL HepG2 Assay for human Zinc Finger Protein GLI1 (AID 2282945). The settings on record: HepG2, Attagene cis-factorial reporter mRNA, GLI element; actives raise or lower the signal. The method in brief:
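Transiently transfected HepG2 cells report endogenous transcription factor activity via cis-element-driven reporter units. After 24 h compound exposure, reporter mRNA was measured by RT-PCR with capillary electrophoresis; bidirectional fitting against DMSO baseline.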

Activity calls are given as the source filed them. Rule for the calls: active = hit-call score of the fitted dose curve at least 0.9, where 1 is the maximum; inactive = score below 0.9.

Retinoic acid receptor alpha (Homo sapiens), sequence (P10276 whole entry, looked up): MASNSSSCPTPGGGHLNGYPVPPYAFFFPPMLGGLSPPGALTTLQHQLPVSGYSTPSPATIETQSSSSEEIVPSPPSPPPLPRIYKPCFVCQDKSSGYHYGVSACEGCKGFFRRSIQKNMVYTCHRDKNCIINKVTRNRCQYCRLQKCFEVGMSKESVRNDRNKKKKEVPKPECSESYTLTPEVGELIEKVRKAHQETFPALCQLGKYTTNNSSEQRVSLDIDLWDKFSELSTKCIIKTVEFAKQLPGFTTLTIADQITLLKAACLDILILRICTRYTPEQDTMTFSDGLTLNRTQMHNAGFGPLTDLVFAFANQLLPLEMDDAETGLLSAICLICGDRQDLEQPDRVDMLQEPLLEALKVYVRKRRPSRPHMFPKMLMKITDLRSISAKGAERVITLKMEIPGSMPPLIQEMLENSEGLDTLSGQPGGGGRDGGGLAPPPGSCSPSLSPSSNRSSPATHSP
Hepatocyte nuclear factor 3-beta (Homo sapiens), sequence (Q9Y261 whole entry, looked up): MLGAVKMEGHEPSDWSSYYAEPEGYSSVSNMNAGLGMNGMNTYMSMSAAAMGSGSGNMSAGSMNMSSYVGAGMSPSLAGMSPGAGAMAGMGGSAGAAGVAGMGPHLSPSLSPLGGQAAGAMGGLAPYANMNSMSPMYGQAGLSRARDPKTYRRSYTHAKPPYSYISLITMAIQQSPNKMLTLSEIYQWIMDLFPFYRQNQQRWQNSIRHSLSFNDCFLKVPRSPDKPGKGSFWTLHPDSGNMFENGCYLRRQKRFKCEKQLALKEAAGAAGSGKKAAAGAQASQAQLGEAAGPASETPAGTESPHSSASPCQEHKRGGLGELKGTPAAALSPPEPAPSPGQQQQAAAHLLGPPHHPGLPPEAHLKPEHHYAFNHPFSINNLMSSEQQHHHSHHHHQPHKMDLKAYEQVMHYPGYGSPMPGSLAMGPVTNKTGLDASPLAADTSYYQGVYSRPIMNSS
CCAAT/enhancer-binding protein beta (Homo sapiens), sequence (P17676 whole entry, looked up): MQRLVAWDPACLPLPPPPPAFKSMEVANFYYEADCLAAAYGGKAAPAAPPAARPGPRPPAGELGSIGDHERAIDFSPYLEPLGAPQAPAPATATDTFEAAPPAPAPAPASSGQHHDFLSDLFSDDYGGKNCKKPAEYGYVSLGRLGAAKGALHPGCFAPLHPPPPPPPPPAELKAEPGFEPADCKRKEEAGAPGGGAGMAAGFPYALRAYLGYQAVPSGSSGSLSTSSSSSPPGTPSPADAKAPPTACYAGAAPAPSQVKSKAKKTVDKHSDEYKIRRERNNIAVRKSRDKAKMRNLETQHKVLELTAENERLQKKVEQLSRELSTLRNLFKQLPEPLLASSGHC
Transcription factor E2F1 (Homo sapiens), sequence (Q01094 whole entry, looked up): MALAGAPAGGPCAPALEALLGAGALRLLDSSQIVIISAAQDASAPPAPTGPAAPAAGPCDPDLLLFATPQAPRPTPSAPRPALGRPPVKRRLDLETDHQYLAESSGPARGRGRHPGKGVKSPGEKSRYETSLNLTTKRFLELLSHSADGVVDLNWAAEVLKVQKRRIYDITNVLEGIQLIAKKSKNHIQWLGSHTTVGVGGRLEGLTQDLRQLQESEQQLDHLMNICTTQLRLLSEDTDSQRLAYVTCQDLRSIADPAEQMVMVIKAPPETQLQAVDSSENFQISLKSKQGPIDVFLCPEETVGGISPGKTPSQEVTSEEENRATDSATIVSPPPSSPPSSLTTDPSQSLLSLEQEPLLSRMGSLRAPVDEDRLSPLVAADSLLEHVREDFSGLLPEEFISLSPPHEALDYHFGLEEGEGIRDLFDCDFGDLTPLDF
Aryl hydrocarbon receptor (Homo sapiens), sequence (P35869 whole entry, looked up): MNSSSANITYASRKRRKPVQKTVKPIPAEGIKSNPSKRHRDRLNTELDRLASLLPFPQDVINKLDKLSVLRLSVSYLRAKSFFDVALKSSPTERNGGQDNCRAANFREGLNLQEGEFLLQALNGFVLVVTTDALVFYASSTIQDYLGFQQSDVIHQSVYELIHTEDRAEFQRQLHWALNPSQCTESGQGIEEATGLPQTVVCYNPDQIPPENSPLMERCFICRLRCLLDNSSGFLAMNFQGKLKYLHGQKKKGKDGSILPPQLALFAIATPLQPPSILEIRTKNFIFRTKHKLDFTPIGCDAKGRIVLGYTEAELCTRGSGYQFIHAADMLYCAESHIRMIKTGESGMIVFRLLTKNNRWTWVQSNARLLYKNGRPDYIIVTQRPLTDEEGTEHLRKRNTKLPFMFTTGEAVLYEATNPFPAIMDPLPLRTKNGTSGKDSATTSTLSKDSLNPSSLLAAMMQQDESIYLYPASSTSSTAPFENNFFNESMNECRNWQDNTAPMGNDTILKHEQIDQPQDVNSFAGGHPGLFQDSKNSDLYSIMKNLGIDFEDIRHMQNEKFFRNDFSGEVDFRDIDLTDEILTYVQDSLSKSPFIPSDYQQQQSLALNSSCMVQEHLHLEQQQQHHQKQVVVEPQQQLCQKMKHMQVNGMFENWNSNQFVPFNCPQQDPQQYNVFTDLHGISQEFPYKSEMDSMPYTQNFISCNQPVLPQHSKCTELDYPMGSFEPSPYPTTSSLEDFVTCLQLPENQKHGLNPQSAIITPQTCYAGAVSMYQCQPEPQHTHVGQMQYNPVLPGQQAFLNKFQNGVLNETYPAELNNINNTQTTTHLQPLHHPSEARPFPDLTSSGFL

With `O=P(OCC(Br)CBr)(OCC(Br)CBr)OCC(Br)CBr` (stereo not given), the molecule was classed as inactive in assay [1], in [2], in assay [3], in assay [9], in assay [10] and in assay [11]. Also, the molecule was classed as inactive in assay [12], in [14], in [15], in assay [16], in assay [17] and in assay [18]. In addition, the molecule was classed as inactive in assay [19] and in assay [20]. Also, the AC50 in assay [4] is 8.35 µM (active); in assay [5] it was 19.5 µM (active); in assay [6], 53.9 µM (active); in assay [7] it was 40.1 µM (active); in assay [8], 20.6 µM (active); in assay [13] it was 7.19 µM (active).

In the case of `CCCCC(CC)COC(=O)c1c(Br)c(Br)c(Br)c(Br)c1C(=O)OCC(CC)CCCC` (stereo not given), the result in assay [1], in assay [2], in assay [3], in [4], in assay [5] and in assay [6] was inactive. For the same molecule, the call in [7], in assay [8], in assay [9], in assay [10], in [11] and in assay [12] was inactive. The call in [13], in assay [14], in [15], in assay [16], in [17] and in [18] was inactive. The molecule was classed as inactive in assay [19] and in assay [20].

For `CC1=C(C(=O)Nc2ccccc2)S(=O)(=O)CCO1`, the outcome in [1], in assay [2], in assay [5], in assay [9], in assay [10] and in assay [12] was inactive. Moreover, the result in assay [14], in assay [15], in assay [16], in assay [17], in assay [18] and in assay [19] was inactive. Further, the molecule was called inactive in assay [20]. Further, the AC50 in assay [3] was 45.4 µM (active); in [4] it was 44.3 µM (active); in assay [6], 66.8 µM (active); in assay [7], 18.1 µM (active); in [8], 6.73 µM (active); in assay [11], 21.8 µM (active). Further, the AC50 in assay [13] was 10.7 µM (active).
